# How the values were obtained:
# Experiment in all cases: SPOT peptide array binding signal intensity (averaged, normalized) (arbitrary units (background-subtracted, floor 0; scale differs between SH3 domains)); higher = stronger binding of the SH3 domain to the peptide
# CaNbp2 = target: CaNbp2
# Method: (§1)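 GST-tagged SH3 domains from S. cerevisiae (Sc), A. gossypii (Ag), C. albicans (Ca) and S. pombe (Sp) were incubated at 10 ug/ml overnight at 4 C on cellulose SPOT membranes carrying 292 synthetic 15-mer peptides mined from the S. cerevisiae proteome (cysteines replaced by serines). Binding was detected with anti-GST antibody, HRP secondary and chemiluminescence, quantified with Genespotter, and reported as normalized spot intensities averaged over biological replicates.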
# CaRvs167 = target: CaRvs167
# Method: as §1
# CaRvs167-3 = target: CaRvs167-3
# Method: as §1
# CaSho1 = target: CaSho1
# Method: as §1
# CaSla1-D1-D2 = target: CaSla1-D1-D2
# Method: as §1
# CaSla1-D3 = target: CaSla1-D3
# Method: as §1
# ScAbp1 = target: ScAbp1
# Method: as §1
# ScBbc1 = target: ScBbc1
# Method: as §1
# ScBem1-D1 = target: ScBem1-D1
# Method: as §1
# ScBzz1-D1 = target: ScBzz1-D1
# Method: as §1
# ScBzz1-D2 = target: ScBzz1-D2
# Method: as §1
# ScCyk3 = target: ScCyk3
# Method: as §1
# ScFus1 = target: ScFus1
# Method: as §1
# ScHof1 = target: ScHof1
# Method: as §1
# ScHse1 = target: ScHse1
# Method: as §1
# ScLsb1 = target: ScLsb1
# Method: as §1
# ScLsb2 = target: ScLsb2
# Method: as §1
# ScLsb3 = target: ScLsb3
# Method: as §1
# ScLsb4 = target: ScLsb4
# Method: as §1
# ScMyo3 = target: ScMyo3
# Method: as §1
# ScMyo5 = target: ScMyo5
# Method: as §1
# ScNbp2 = target: ScNbp2
# Method: as §1
# ScPex13 = target: ScPex13
# Method: as §1
# ScRvs167 = target: ScRvs167
# Method: as §1
# ScSho1 = target: ScSho1
# Method: as §1
# ScSla1-D1-D2 = target: ScSla1-D1-D2
# Method: as §1
# ScSla1-D3 = target: ScSla1-D3
# Method: as §1
# SpAbp1-D1 = target: SpAbp1-D1
# Method: as §1
# SpBbc1 = target: SpBbc1
# Method: as §1
# SpBzz1-D1 = target: SpBzz1-D1
# Method: as §1
# SpBzz1-D2 = target: SpBzz1-D2
# Method: as §1
# SpCyk3 = target: SpCyk3
# Method: as §1
# SpHof1 = target: SpHof1
# Method: as §1
# SpHof1-2 = target: SpHof1-2
# Method: as §1
# SpHof1-3 = target: SpHof1-3
# Method: as §1
# SpHse1 = target: SpHse1
# Method: as §1
# SpLsb1 = target: SpLsb1
# Method: as §1
# SpLsb4 = target: SpLsb4
# Method: as §1
# SpMyo1 = target: SpMyo1
# Method: as §1
# SpNbp2 = target: SpNbp2
# Method: as §1
# SpPex13 = target: SpPex13
# Method: as §1
# SpRvs167 = target: SpRvs167
# Method: as §1
# SpSla1-D1-D2 = target: SpSla1-D1-D2
# Method: as §1
# SpSla1-D3 = target: SpSla1-D3
# Method: as §1
# AgAbp1 = target: AgAbp1
# Method: as §1
# AgBbc1 = target: AgBbc1
# Method: as §1
# AgBem1-D1 = target: AgBem1-D1
# Method: as §1
# AgBzz1-D1 = target: AgBzz1-D1
# Method: as §1
# AgBzz1-D2 = target: AgBzz1-D2
# Method: as §1
# AgCyk3 = target: AgCyk3
# Method: as §1
# AgFus1 = target: AgFus1
# Method: as §1
# AgHof1 = target: AgHof1
# Method: as §1
# AgHse1 = target: AgHse1
# Method: as §1
# AgLsb1 = target: AgLsb1
# Method: as §1
# AgLsb4 = target: AgLsb4
# Method: as §1
# AgMyo5 = target: AgMyo5
# Method: as §1
# AgNbp2 = target: AgNbp2
# Method: as §1
# AgRvs167 = target: AgRvs167
# Method: as §1
# AgSho1 = target: AgSho1
# Method: as §1
# AgSla1-D1-D2 = target: AgSla1-D1-D2
# Method: as §1
# AgSla1-D3 = target: AgSla1-D3
# Method: as §1
# CaAbp1-D1 = target: CaAbp1-D1
# Method: as §1
# CaAbp1-D2 = target: CaAbp1-D2
# Method: as §1
# CaBbc1 = target: CaBbc1
# Method: as §1
# CaBem1-D1 = target: CaBem1-D1
# Method: as §1
# CaBzz1-D1 = target: CaBzz1-D1
# Method: as §1
# CaBzz1-D2 = target: CaBzz1-D2
# Method: as §1
# CaCyk3 = target: CaCyk3
# Method: as §1
# CaFus1 = target: CaFus1
# Method: as §1
# CaHof1 = target: CaHof1
# Method: as §1
# CaHse1 = target: CaHse1
# Method: as §1
# CaLsb1 = target: CaLsb1
# Method: as §1
# CaLsb4 = target: CaLsb4
# Method: as §1
# CaMyo5 = target: CaMyo5
# Method: as §1
binder,measurement,setting,value
QRIRKIPGIPLMSVG,SPOT peptide array binding signal intensity,CaNbp2,549
same,SPOT peptide array binding signal intensity,CaRvs167,296
same,SPOT peptide array binding signal intensity,CaRvs167-3,6.5
same,SPOT peptide array binding signal intensity,CaSho1,303
same,SPOT peptide array binding signal intensity,CaSla1-D1-D2,817
same,SPOT peptide array binding signal intensity,CaSla1-D3,38.5
same,SPOT peptide array binding signal intensity,ScAbp1,99
same,SPOT peptide array binding signal intensity,ScBbc1,32.5
same,SPOT peptide array binding signal intensity,ScBem1-D1,13.5
same,SPOT peptide array binding signal intensity,ScBzz1-D1,2
same,SPOT peptide array binding signal intensity,ScBzz1-D2,25
same,SPOT peptide array binding signal intensity,ScCyk3,7
same,SPOT peptide array binding signal intensity,ScFus1,284
same,SPOT peptide array binding signal intensity,ScHof1,2
same,SPOT peptide array binding signal intensity,ScHse1,553
same,SPOT peptide array binding signal intensity,ScLsb1,9.25
same,SPOT peptide array binding signal intensity,ScLsb2,13
same,SPOT peptide array binding signal intensity,ScLsb3,3970
same,SPOT peptide array binding signal intensity,ScLsb4,349
same,SPOT peptide array binding signal intensity,ScMyo3,≤ 0
same,SPOT peptide array binding signal intensity,ScMyo5,≤ 0
same,SPOT peptide array binding signal intensity,ScNbp2,672
same,SPOT peptide array binding signal intensity,ScPex13,408
same,SPOT peptide array binding signal intensity,ScRvs167,1160
same,SPOT peptide array binding signal intensity,ScSho1,1280
same,SPOT peptide array binding signal intensity,ScSla1-D1-D2,1610
same,SPOT peptide array binding signal intensity,ScSla1-D3,64
same,SPOT peptide array binding signal intensity,SpAbp1-D1,116
same,SPOT peptide array binding signal intensity,SpBbc1,9.25
same,SPOT peptide array binding signal intensity,SpBzz1-D1,176
same,SPOT peptide array binding signal intensity,SpBzz1-D2,5.75
same,SPOT peptide array binding signal intensity,SpCyk3,5
same,SPOT peptide array binding signal intensity,SpHof1,140
same,SPOT peptide array binding signal intensity,SpHof1-2,51.5
same,SPOT peptide array binding signal intensity,SpHof1-3,440
same,SPOT peptide array binding signal intensity,SpHse1,242
same,SPOT peptide array binding signal intensity,SpLsb1,17
same,SPOT peptide array binding signal intensity,SpLsb4,3060
same,SPOT peptide array binding signal intensity,SpMyo1,≤ 0
same,SPOT peptide array binding signal intensity,SpNbp2,359
same,SPOT peptide array binding signal intensity,SpPex13,22
same,SPOT peptide array binding signal intensity,SpRvs167,1140
same,SPOT peptide array binding signal intensity,SpSla1-D1-D2,89.5
same,SPOT peptide array binding signal intensity,SpSla1-D3,27
YHSRRHPLALGFKYV,SPOT peptide array binding signal intensity,AgAbp1,25.5
same,SPOT peptide array binding signal intensity,AgBbc1,12
same,SPOT peptide array binding signal intensity,AgBem1-D1,86
same,SPOT peptide array binding signal intensity,AgBzz1-D1,≤ 0
same,SPOT peptide array binding signal intensity,AgBzz1-D2,≤ 0
same,SPOT peptide array binding signal intensity,AgCyk3,4
same,SPOT peptide array binding signal intensity,AgFus1,566
same,SPOT peptide array binding signal intensity,AgHof1,19
same,SPOT peptide array binding signal intensity,AgHse1,187
same,SPOT peptide array binding signal intensity,AgLsb1,2
same,SPOT peptide array binding signal intensity,AgLsb4,2
same,SPOT peptide array binding signal intensity,AgMyo5,3.25
same,SPOT peptide array binding signal intensity,AgNbp2,41.5
same,SPOT peptide array binding signal intensity,AgRvs167,7.67
same,SPOT peptide array binding signal intensity,AgSho1,26
same,SPOT peptide array binding signal intensity,AgSla1-D1-D2,26
same,SPOT peptide array binding signal intensity,AgSla1-D3,17
same,SPOT peptide array binding signal intensity,CaAbp1-D1,156
same,SPOT peptide array binding signal intensity,CaAbp1-D2,81.5
same,SPOT peptide array binding signal intensity,CaBbc1,6.75
same,SPOT peptide array binding signal intensity,CaBem1-D1,121
same,SPOT peptide array binding signal intensity,CaBzz1-D1,64
same,SPOT peptide array binding signal intensity,CaBzz1-D2,22
same,SPOT peptide array binding signal intensity,CaCyk3,4
same,SPOT peptide array binding signal intensity,CaFus1,630
same,SPOT peptide array binding signal intensity,CaHof1,4.5
same,SPOT peptide array binding signal intensity,CaHse1,38.5
same,SPOT peptide array binding signal intensity,CaLsb1,1.75
same,SPOT peptide array binding signal intensity,CaLsb4,≤ 0
same,SPOT peptide array binding signal intensity,CaMyo5,38.5
same,SPOT peptide array binding signal intensity,CaNbp2,204
same,SPOT peptide array binding signal intensity,CaRvs167,44
same,SPOT peptide array binding signal intensity,CaRvs167-3,103
same,SPOT peptide array binding signal intensity,CaSho1,153
same,SPOT peptide array binding signal intensity,CaSla1-D1-D2,124
same,SPOT peptide array binding signal intensity,CaSla1-D3,23.5
same,SPOT peptide array binding signal intensity,ScAbp1,54
same,SPOT peptide array binding signal intensity,ScBbc1,2.75
same,SPOT peptide array binding signal intensity,ScBem1-D1,58
same,SPOT peptide array binding signal intensity,ScBzz1-D1,1.5
same,SPOT peptide array binding signal intensity,ScBzz1-D2,40.5
same,SPOT peptide array binding signal intensity,ScCyk3,13.5
same,SPOT peptide array binding signal intensity,ScFus1,368
same,SPOT peptide array binding signal intensity,ScHof1,16.5
same,SPOT peptide array binding signal intensity,ScHse1,480
same,SPOT peptide array binding signal intensity,ScLsb1,1.5
same,SPOT peptide array binding signal intensity,ScLsb2,6.5
same,SPOT peptide array binding signal intensity,ScLsb3,≤ 0
same,SPOT peptide array binding signal intensity,ScLsb4,12
same,SPOT peptide array binding signal intensity,ScMyo3,18.8
same,SPOT peptide array binding signal intensity,ScMyo5,24.2
same,SPOT peptide array binding signal intensity,ScNbp2,102
same,SPOT peptide array binding signal intensity,ScPex13,10.5
same,SPOT peptide array binding signal intensity,ScRvs167,31.2
same,SPOT peptide array binding signal intensity,ScSho1,592
same,SPOT peptide array binding signal intensity,ScSla1-D1-D2,65
same,SPOT peptide array binding signal intensity,ScSla1-D3,4.75
same,SPOT peptide array binding signal intensity,SpAbp1-D1,130
same,SPOT peptide array binding signal intensity,SpBbc1,8.75
same,SPOT peptide array binding signal intensity,SpBzz1-D1,122
same,SPOT peptide array binding signal intensity,SpBzz1-D2,2
same,SPOT peptide array binding signal intensity,SpCyk3,3
same,SPOT peptide array binding signal intensity,SpHof1,42.8
same,SPOT peptide array binding signal intensity,SpHof1-2,10.8
same,SPOT peptide array binding signal intensity,SpHof1-3,386
same,SPOT peptide array binding signal intensity,SpHse1,274
same,SPOT peptide array binding signal intensity,SpLsb1,50.5
same,SPOT peptide array binding signal intensity,SpLsb4,≤ 0
same,SPOT peptide array binding signal intensity,SpMyo1,14.5
same,SPOT peptide array binding signal intensity,SpNbp2,53
same,SPOT peptide array binding signal intensity,SpPex13,52
same,SPOT peptide array binding signal intensity,SpRvs167,66.2
same,SPOT peptide array binding signal intensity,SpSla1-D1-D2,1
same,SPOT peptide array binding signal intensity,SpSla1-D3,23.5

# — the supplement of paper PMC4466140
